In publication PMC13494018:
A number with no mark means an inactive call. How the calls were made is not given here.

Molecular target: VTCN1, Q7Z7D3
Sequence (Q7Z7D3 whole entry): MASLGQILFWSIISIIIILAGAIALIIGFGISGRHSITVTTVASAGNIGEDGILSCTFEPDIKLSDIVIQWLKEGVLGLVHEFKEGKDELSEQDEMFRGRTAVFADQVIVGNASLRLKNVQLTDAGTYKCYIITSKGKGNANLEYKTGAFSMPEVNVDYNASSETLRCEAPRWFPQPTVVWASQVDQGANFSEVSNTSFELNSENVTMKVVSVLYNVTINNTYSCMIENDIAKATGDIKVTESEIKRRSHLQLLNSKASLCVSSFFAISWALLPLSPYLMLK

B1: d4r5_design_ppi_25_dldesign_0_cycle0_af2pred (protein)
chain: EKEEALKKAANIIQKMREEGTAGINEAKVSGSKEIAKEAIKKAEELAKKALEEASKATPEDYEKAKEKVKRILERLKKEAEKVIKE
binding in a display sort: not found

B2: d4r5_design_ppi_19_dldesign_0_cycle0_af2pred (protein)
chain: MEEKLKEAAKKVQEAYQLAAENKEKREELRELAKKARESLKEAEKAYKEGKEEEAEKYLEKSFEYNKEAEELYKKTKKEKEEKEKK
binding in a display sort: not found

B3: d4r4_design_ppi_481_dldesign_0_cycle1_af2pred (protein)
chain: MADEASAEIRLENAKDAAKIWIKKVEKIDPELAKEYAAKMKEAAKKPDKEGAKKAREIAKEVKKKAEELEKKAKEKEEEKKKEEEEK
binding in a display sort: not found

B4: d4r5_design_ppi_20_dldesign_0_cycle1_af2pred (protein)
chain: MNLEELKKKVKEYTKELGKKAGVSEEEIKELAELAAEAASLSSDTTKEVLEDYAKESSEKVAKVAKETAEYAIEIKKKAR
binding in a display sort: not found

B5: d4r5_design_ppi_34_dldesign_0_cycle1_af2pred (protein)
chain: EEEKLKAAEAAARNLKLAIEAAKTEGKEYGILYMESAVQAGEIVGLGEKVKETKEALEKNPEEGIKLAEELKKEFEAIV
binding in a display sort: not found

B6: d4r5_design_ppi_34_dldesign_0_cycle0_af2pred (protein)
chain: EEEKKEAAKKAAELIERAIEAAKTEGKEYGIIYMEAAVEAAKKVGLGEKAKEALKALEKDEEEGIKLAKELREEFEKLI
binding in a display sort: not found

B7: d4r4_design_ppi_411_dldesign_0_cycle1_af2pred (protein)
chain: SAAEVAALEKAARAAIAAALAAAKAALADPSTLAEQKKAAEAALAAAREAAAAARWKDYEVGEALRKELAAAEKEVKATIAEAQKKKE
binding in a display sort: not found

B8: d4r4_design_ppi_490_dldesign_0_cycle0_af2pred (protein)
chain: AKTEEEAKKAATEASEAVADLRGYEQEAKIKGNEEAAKVAKEAIKEAAKLAKEAAASKDPKEALKLAKEALKVAKKAIEEVKKLLE
binding in a display sort: not found

B9: d4r4_design_ppi_471_dldesign_0_cycle1_af2pred (protein)
chain: EEAKKVAEEAKKVGKEAAKAGLEKLAAEAFEASYKVKAAYDFYKKNPEKGKEILEEEVKEAKKVIEKAKKEIKKAKAKA
binding in a display sort: not found

B10: d4r4_design_ppi_410_dldesign_0_cycle0_af2pred (protein)
chain: AAAAAAAQKAEMDRTVAAAERQTAILEKRLKAAGLTALADKVKAALAALKAAAEAGDYEAAKKAAAALAKAAAEAREAVAEKEVKA
binding in a display sort: not found

B11: d4r4_design_ppi_486_dldesign_0_cycle1_af2pred (protein)
chain: MEEVVKKAEEAAKKAVEAAREAAKKNAADPEKVKYLAELAQEALEARAVALAKPELAEEELKKIEEKRKKAEEILA
binding in a display sort: not found

B12: d4r4_design_ppi_396_dldesign_0_cycle0_af2pred (protein)
chain: AEAAAFAAAKAAAAKAFAEAYEAANALLASGKYKEEAEKGKKELKELAKKLKAAKTAEEAKKVAEEAKKLAEKLKKLLEEAE
binding in a display sort: not found

B13: d4r5_design_ppi_7_dldesign_0_cycle1_af2pred (protein)
chain: EESKELRIKAISLLSSAAFYAKTLGPEGKYFEKAAELALTDLEKAIEEAKKALKAAEKLDKELAKRVEKAIEYLKKALE
binding in a display sort: not found

B14: d4r4_design_ppi_439_dldesign_0_cycle1_af2pred (protein)
chain: AEEEERERRVREAAEWLVEAPVRLANEAALRAGELAGDSDLALEIQALNNYNREEGARAALASPAREVVAEATEEVRRRREAERAAA
binding in a display sort: not found

B15: d4r4_design_ppi_490_dldesign_0_cycle1_af2pred (protein)
chain: AEVEKEAKKAATEAREAVAELRGLAQEAKLKGVEEAKKVAEEAIKEASALLKEAAKEKDPEKALKLAKEAYKVAKEAIKKAKKLLE
binding in a display sort: not found

B16: d4r4_design_ppi_491_dldesign_0_cycle1_af2pred (protein)
chain: SANKELADAIKEAAKEAQAAANAAKEAYADDPAKAKEFADKMEKKIDEAHNSDLETAKKIAEEAKKEKEKAKAALKKAKA
binding in a display sort: not found

B17: d4r4_design_ppi_471_dldesign_0_cycle0_af2pred (protein)
chain: EEAEKVAKEAREVGKEAAEAGLKKTAAEAFAAANRVRAALAFKKANPEKGQPILEEEVKEAKEVIEKAKKEIAAKKAAA
binding in a display sort: not found

B18: d4r4_design_ppi_486_dldesign_0_cycle0_af2pred (protein)
chain: MEETIERAKEAAREALEAAREAAKKNAADPEKVKKLAELAQKAQEARAEALAKPEKAEEALKRIEEYLKEAKEILE
binding in a display sort: not found

B19: d4r5_design_ppi_25_dldesign_0_cycle1_af2pred (protein)
chain: EEKEAVKKAAKIIQEMREKGLELIHEAKIKGSKEIAEEGIKKAEELGKKALEAAEKASPEERKKVEEKVEKTLKRIKEEAEKVIKE
binding in a display sort: not found
